This assay concerns NCI-H1944. The assay is described as follows: normalised cell viability (NPI; 0 = phenylarsine oxide control, 1 = DMSO control) (fraction of DMSO control); NCI-H1944 is a non-small cell lung cancer line; higher = more viable cells (less compound toxicity). The conditions noted are these: 6 days.
[1] abbreviates: glucocorticoid arm: hydrocortisone 2.75 uM co-treatment, compound 1 µM.
Where [2] appears, read: glucocorticoid arm: hydrocortisone 2.75 uM co-treatment, compound 5 µM.
Where [3] appears, read: glucocorticoid arm: hydrocortisone 2.75 uM pre-treated 2 days and continued, compound 1 µM.
Where [4] appears, read: glucocorticoid arm: hydrocortisone 2.75 uM pre-treated 2 days and continued, compound 5 µM.
[5] abbreviates: glucocorticoid arm: vehicle, compound 1 µM.
Where [6] appears, read: glucocorticoid arm: vehicle, compound 5 µM.

Structures can show the parent of a compound that is named as a salt. ± gives the standard deviation of the averaged measurements. In all, about 1,900 compounds were measured (“normalised cell viability (NPI; 0 = phenylarsine oxide control, 1 = DMSO control)”: median about 1, lowest 2% from about 0.039 on). The list comes from a sample in which the lowest values are over-represented; it also holds similar structures and randomly drawn compounds.

Experimental findings from the supplement of paper PMC8285479 are described below.
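Also: CTB read-out in 384-well plates, triplicate wells, NPI normalised per plate against 1 µM phenylarsine oxide (0) and 0.1% DMSO (1) controls.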

Take `CN1CCN(c2ccc(OC(F)(F)F)c(Nc3ncc4c(n3)-c3c(c(C(N)=O)nn3CCO)CC4)c2)CC1`: the normalised cell viability under setting [1] came out at 0.183 ± 0.025; the normalised cell viability under setting [2] came out at 0.146 ± 0.02; the normalised cell viability under setting [3] is 0.428 ± 0.025; the normalised cell viability under setting [4] is 0.556 ± 0.069; the normalised cell viability under setting [5] was 0.0347 ± 0.0042; the normalised cell viability under setting [6] was determined as 0.0361 ± 0.0086.
`OCCn1cc(-c2cnc3nnn(Cc4ccc5ncccc5c4)c3n2)cn1`: the normalised cell viability is, setting by setting: under setting [1], 1 ± 0.01; under setting [2], 1.02 ± 0.026; under setting [3], 1.02 ± 0.015; under setting [4], 1.02 ± 0.052; under setting [5], 1.01 ± 0.011; under setting [6], 1.02 ± 0.015.
For the compound `Cc1c(NC(=O)c2ccc(C(C)(C)C)cc2)cccc1-c1cn(C)c(=O)c(Nc2ccc(C(=O)N3CCOCC3)cc2)n1`, the normalised cell viability amounted to 1.017 ± 0.0058 under setting [1]; 1.03 ± 0.032 under setting [2]; 1.007 ± 0.0058 under setting [3]; 0.987 ± 0.022 under setting [4]; 1 ± 0.0087 under setting [5]; 1.006 ± 0.0063 under setting [6].
Regarding `CN1C2CCC1CC(NC(=O)c1nn(C)c3ccccc13)C2` (stereo not drawn) [LY-278,584 maleate], the normalised cell viability under setting [1] turned out to be 0.9863 ± 0.0067; the normalised cell viability under setting [2] is 0.977 ± 0.033; the normalised cell viability under setting [3] worked out at 0.9957 ± 0.0075; the normalised cell viability under setting [4] stood at 1.03 ± 0.085; the normalised cell viability under setting [5] was 0.9753 ± 0.0051; the normalised cell viability under setting [6] amounted to 0.9783 ± 0.0091.
For `CC(C)NCC(O)COc1ccc(CC(N)=O)cc1` (racemic) [(±)-Atenolol], the normalised cell viability under setting [1] came to 0.987 ± 0.007; the normalised cell viability under setting [2] was determined as 1.001 ± 0.0085; the normalised cell viability under setting [3] worked out at 1.003 ± 0.0064; the normalised cell viability under setting [4] turned out to be 1.02 ± 0.021; the normalised cell viability under setting [5] was determined as 1.005 ± 0.0092; the normalised cell viability under setting [6] was 1.01.
Consider `NC(C(=O)O)C(O)C(=O)O` (racemic) [DL-threo-beta-hydroxyaspartic acid], for which the normalised cell viability was 1.01 ± 0.011 under setting [1]; 1.01 ± 0.028 under setting [2]; 1.01 ± 0.022 under setting [3]; 1.01 ± 0.018 under setting [4]; 1.003 ± 0.0061 under setting [5]; 1.001 ± 0.0081 under setting [6].
`CCCN(CCc1ccccc1)C1CCc2c(O)cccc2C1` (racemic) [(±)-PPHT hydrochloride]: the normalised cell viability reads like this: under setting [1], 0.986 ± 0.011; under setting [2], 0.969 ± 0.03; under setting [3], 1.05 ± 0.078; under setting [4], 0.966 ± 0.02; under setting [5], 1.007 ± 0.0058; under setting [6], 1.003 ± 0.0058.
On to `Cl.N[C@@H](CCC(=O)O)C(=O)O` [L-Glutamic acid hydrochloride], for which the normalised cell viability was 1.013 ± 0.0058 under setting [1]; 1 ± 0.029 under setting [2]; 1.013 ± 0.0058 under setting [3]; 0.989 ± 0.027 under setting [4]; 1.023 ± 0.0058 under setting [5]; 1.02 ± 0.01 under setting [6].
As to `Clc1ccc(C(c2ccc(Cl)cc2)[n+]2ccn(CC(OCc3ccc(Cl)cc3Cl)c3ccc(Cl)cc3Cl)c2)cc1` (stereo not drawn) [Calmidazolium chloride], the normalised cell viability reads like this: under setting [1], 0.974 ± 0.035; under setting [2], 0.00138 ± 0.00076; under setting [3], 0.993 ± 0.012; under setting [4], -0.000224 ± 0.0015; under setting [5], 1.002 ± 0.0072; under setting [6], 0.00119 ± 0.00017.
As to `CN(CC[C@@H](Oc1ccc(C(F)(F)F)cc1)c1ccccc1)CC(=O)[O-].[Li+]`, the normalised cell viability is 0.992 ± 0.0046 under setting [1]; 0.989 ± 0.011 under setting [2]; 0.99 ± 0.014 under setting [3]; 0.998 ± 0.018 under setting [4]; 0.979 ± 0.016 under setting [5]; 0.9777 ± 0.0035 under setting [6].
As for `NCCC[C@](N)(C(=O)O)C(F)F` (racemic) [DL-alpha-Difluoromethylornithine hydrochloride], the normalised cell viability by setting is: under setting [1], 0.9853 ± 0.0063; under setting [2], 0.923 ± 0.021; under setting [3], 0.9873 ± 0.0064; under setting [4], 0.932 ± 0.011; under setting [5], 0.9863 ± 0.0055; under setting [6], 0.9817 ± 0.0032.
As for `O=C(CCCN1C(=O)c2cccc3cccc(c23)C1=O)NO` [Nullscript], the normalised cell viability reads like this: under setting [1], 0.981 ± 0.011; under setting [2], 0.961 ± 0.029; under setting [3], 1 ± 0.012; under setting [4], 0.987 ± 0.018; under setting [5], 1 ± 0.0082; under setting [6], 1.01 ± 0.014.
With `c1cc(CN2CCCNCCNCCCNCC2)ccc1CN1CCCNCCNCCCNCC1` [Plerixafor], the normalised cell viability runs as follows: under setting [1], 1 ± 0.018; under setting [2], 1 ± 0.017; under setting [3], 1.01 ± 0.011; under setting [4], 0.996 ± 0.016; under setting [5], 1.006 ± 0.0063; under setting [6], 1.01 ± 0.013.
Regarding `CNCc1ccc(-c2[nH]c3cc(F)cc4c3c2CCNC4=O)cc1`, the normalised cell viability was 0.982 ± 0.0036 under setting [1]; 1 ± 0.071 under setting [2]; 0.968 ± 0.0095 under setting [3]; 1.01 ± 0.022 under setting [4]; 0.989 ± 0.013 under setting [5]; 0.948 ± 0.022 under setting [6].
For the compound `CCCCc1nc2cc(/C=C/C(=O)NO)ccc2n1CCN(CC)CC` [Pracinostat (SB939)], the normalised cell viability is 0.9753 ± 0.004 under setting [1]; 0.00959 ± 0.0058 under setting [2]; 1 ± 0.0095 under setting [3]; 0.0658 ± 0.0071 under setting [4]; 0.686 ± 0.077 under setting [5]; 0.000852 ± 0.0004 under setting [6].
`Nc1ncnc2c1c(-c1cccc(OCc3ccccc3)c1)cn2C1CC(CN2CCC2)C1` (stereo not drawn): the normalised cell viability came to 0.457 ± 0.025 under setting [1]; 0.366 ± 0.021 under setting [2]; 0.596 ± 0.0046 under setting [3]; 0.436 ± 0.062 under setting [4]; 0.939 ± 0.013 under setting [5]; 0.776 ± 0.039 under setting [6].
Consider `O=C(NCCO)c1ccc2c(c1)nc(Nc1cccc(Cl)c1)c1ccncc12` [CK2 Inhibitor 2], for which the normalised cell viability reads like this: under setting [1], 1.02 ± 0.022; under setting [2], 0.854 ± 0.028; under setting [3], 1.03 ± 0.015; under setting [4], 1.07 ± 0.021; under setting [5], 1.001 ± 0.0081; under setting [6], 0.567 ± 0.033.
On to `COc1cccc2c1C(=O)c1c(O)c3c(c(O)c1C2=O)C[C@@](O)(C(=O)CO)C[C@@H]3O[C@H]1C[C@H](N)[C@H](O)[C@H](C)O1` [Doxorubicin hydrochloride; 4'-Epiadriamycin; Doxorubicin HCl], for which the normalised cell viability by setting is: under setting [1], 0.454 ± 0.36; under setting [2], 0.288 ± 0.3; under setting [3], 0.754 ± 0.26; under setting [4], 0.484 ± 0.48; under setting [5], 0.178 ± 0.17; under setting [6], 0.129 ± 0.14.
For `CCCCC(=O)OCC(=O)[C@]1(O)Cc2c(O)c3c(c(O)c2[C@@H](O[C@H]2C[C@H](NC(=O)C(F)(F)F)[C@H](O)[C@H](C)O2)C1)C(=O)c1c(OC)cccc1C3=O` [Valrubicin], the normalised cell viability under setting [1] was determined as 0.665 ± 0.04; the normalised cell viability under setting [2] was determined as 0.868 ± 0.016; the normalised cell viability under setting [3] is 0.973 ± 0.016; the normalised cell viability under setting [4] was 0.982 ± 0.017; the normalised cell viability under setting [5] stood at 0.228 ± 0.017; the normalised cell viability under setting [6] came out at 0.374 ± 0.0045.
Take `COc1cccc2c1C(=O)c1c(O)c3c(c(O)c1C2=O)C[C@@](O)(C(C)=O)C[C@@H]3O[C@H]1C[C@H](N)[C@H](O)[C@H](C)O1` [Daunorubicin hydrochloride; Daunorubicin HCl]: the normalised cell viability is 0.0398 ± 0.0066 under setting [1]; 1.05 ± 0.011 under setting [2]; 0.587 ± 0.027 under setting [3]; 1.013 ± 0.0058 under setting [4]; 0.0031 ± 0.0017 under setting [5]; 1.007 ± 0.0058 under setting [6].
Regarding `CC(=O)[C@]1(O)Cc2c(O)c3c(c(O)c2[C@@H](O[C@H]2C[C@H](N)[C@H](O)[C@H](C)O2)C1)C(=O)c1ccccc1C3=O` [Idarubicin hydrochloride], the normalised cell viability came out at 0.00497 ± 0.00094 under setting [1]; 0.0017 ± 0.0005 under setting [2]; 0.00532 ± 0.0009 under setting [3]; 0.024 ± 0.0063 under setting [4]; 0.00471 ± 0.00071 under setting [5]; 0.00231 ± 0.00037 under setting [6].
Take `CC(=O)[C@]1(O)Cc2c(O)c3c(c(O)c2[C@@H](O[C@H]2C[C@H](N)[C@H](O)[C@H](C)O2)C1)C(=O)c1ccccc1C3=O` [Idarubicin hydrochloride; Idarubicin; 4-DMD HCl]: the normalised cell viability reads like this: under setting [1], 0.0183 ± 0.0037; under setting [2], 1.06 ± 0.026; under setting [3], 0.0494 ± 0.0094; under setting [4], 1.033 ± 0.0058; under setting [5], 0.00163 ± 0.00068; under setting [6], 1.006 ± 0.0075.
For the compound `NC(CCCP(=O)(O)O)C(=O)O` (racemic) [(±)-2-Amino-5-phosphonopentanoic acid], the normalised cell viability stood at 0.987 ± 0.0072 under setting [1]; 0.9967 ± 0.0031 under setting [2]; 0.9907 ± 0.0083 under setting [3]; 0.993 ± 0.0028 under setting [4]; 0.98 ± 0.0056 under setting [5]; 0.9857 ± 0.0098 under setting [6].
